Compound activity (PubChem BioAssay)
This is a sample that favours compounds with a hit; in the whole collection about 21% have one here.
CHX counter – counter-screen for Shiga toxin inhibitors: cycloheximide protein synthesis inhibition | cell reporter, cycloheximide protein synthesis inhibition counterscreen | 12% of 300,000 active | max response, %; in the data active means max response mostly above about 13%, no sharp cut-off; inactive means mostly below about 14%; further: read at 38.3 µM for the half of the compounds with a filed dose
NS1 inh – inhibitors of influenza NS1 protein function | Potency, µM (series often up to 46.1 µM) | 0.4% of 270,000 active | AID 2326; calls by dose curve; further: actives are rising curves; nearly all actives have a fitted effect of over 50% in size
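A cell-based growth assay was used: compounds that relieve NS1-induced slow growth of budding yeast raise OD600. Assay medium was yeast nitrogen base with ammonium sulphate and -URA supplement, pH 6.0, with 2% galactose.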
Pf growth 48h – inhibits P. falciparum growth in the first generation, 48 h | 5.9% of 310,000 active | AID 504832 | Potency, µM (highest dose often 28.7 µM), hits mostly inhibitors | P. falciparum luciferase growth in erythrocytes, 48 h
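Luminescence readout; reporter = integrated firefly luciferase in P. falciparum. RBC culture at 2% hematocrit, 0.1% parasitemia final, 37 C/5% CO2; decreased signal taken as growth inhibition.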
Shiga toxin inh – inhibitors of Shiga toxin in Vero cells | Vero cells, Shiga toxin protein synthesis inhibition reporter | inhibition, % at 38.7 µM | 9.2% of 290,000 active | AID 2315; in the data active means inhibition mostly above about 28%, no sharp cut-off; inactive means mostly below about 43%
Pf growth 96h – P. falciparum growth inhibition at 96 hours; P. falciparum luciferase reporter growth, 96 h; Potency, µM (titrated, usually from 28.7 µM), hits mostly inhibitors; 6.9% of 320,000 active
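96 h incubation, 37 C, 5% CO2, of luciferase-reporter P. falciparum-infected RBCs (2% hematocrit, 0.05% parasitemia final) with test compounds; endpoint luminescence.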
Large screens that a line does not name were inactive. Unless noted, the call rests on the fitted dose curve; in most records, active means well fitted inhibition curve with a large enough effect; inconclusive means small, poorly fitted or top-dose-only effect, or another doubt; inactive means no such curve, though single readings can be large or run the other way.

CC(C)(C)c1ccc(S(=O)(=O)N2CCSC2)cc1	Pf growth 96h inconclusive
Cc1ccc(C)c(S(=O)(=O)N2CCN(c3nc(CN4CCOCC4)nc4sc(C)c(C)c34)CC2)c1	Pf growth 48h 12µM, Pf growth 96h 12µM (no result: CHX counter, NS1 inh, Shiga toxin inh)
CC1CN(CC(=O)NN=C(c2ccccc2)c2ccccc2)CC(C)O1 (centres undefined)	Pf growth 48h inconclusive
CC(C)c1nnc(NC(=O)c2cccc(-n3cnnn3)c2)s1	none
CCOc1ccc(-c2c(C(=O)N/N=C/c3ccc(C)cc3)nnn2-c2nonc2N)cc1	Pf growth 48h inconclusive
Cc1cccc(/C(N)=N/OC(=O)c2ccoc2C)c1	CHX counter 38, Pf growth 48h inconclusive, Shiga toxin inh 68
Cc1ccc(OCc2cc(C(=O)Nc3ccccc3)oc2C)cc1	CHX counter 51, Shiga toxin inh 85 (no result: Pf growth 48h)
COc1cc(/C=N/N2CCCCC2)cc([N+](=O)[O-])c1O	none
COc1ccc(-c2noc(CCC(=O)NC3CCCCC3)n2)cc1	Pf growth 96h 11.7µM
CCOc1ccc(S(=O)(=O)NCCC(=O)Nc2cccc(C(=O)OC)c2)cc1	none
CCCCCCCCCCCCCCCCCC(=O)OCC(O)CO (centres undefined)	none (no result: CHX counter, NS1 inh, Shiga toxin inh)
O=C(N/C=C/n1cnc2cc(C(F)(F)F)ccc21)c1ccccc1F	none (no result: NS1 inh)
Cc1cccc(NC(=S)NNC(=O)c2csc3c2CCCC3)c1	CHX counter 29.4
COc1ccc([N+](=O)[O-])cc1NC(=O)Cc1c(Cl)cccc1Cl	Pf growth 48h inconclusive, Pf growth 96h inconclusive
COCCNc1nc2nonc2nc1N1C[C@H]2CC[C@H]1C2	Pf growth 96h 10.4µM
O=C(CCc1nc(-c2ccccc2)no1)NC1CCCCC1	CHX counter 12.4 (no result: Pf growth 96h)
O=C(c1ccco1)N1CCN(Cc2c(F)cccc2Cl)CC1	CHX counter 39, Shiga toxin inh 50
O=C(Nc1cccc(-c2csc(Nc3ccccc3)n2)c1)c1cc([N+](=O)[O-])cc(C(F)(F)F)c1	CHX counter 17.7, Pf growth 48h inconclusive, Shiga toxin inh 27.1, Pf growth 96h inconclusive
Cc1cccc(NC(=S)NNC(=O)CC(C)O)c1C (centres undefined)	none
CCOC(=O)c1ccc(-c2nnc(-c3ccc(Cl)cc3Cl)o2)cc1	CHX counter 9.6, Pf growth 96h inconclusive
CCN(CC)S(=O)(=O)c1ccc(C(=O)Nc2ccc3c(c2)OCCO3)cc1	CHX counter 20, Pf growth 48h 6.6µM, Pf growth 96h inconclusive
Cc1nn(-c2ccccc2)c(Cl)c1C(=O)N(C)c1nc(-c2ccc(F)cc2)cs1	Pf growth 96h 7.4µM
Cc1ccc(C2C(C(=O)c3ccco3)=C(O)C(=O)N2c2nnc(C)s2)cc1 (centres undefined)	none
S=C(NCc1ccc2c(c1)OCO2)Nc1ccc2nsnc2c1	CHX counter 15
O=C(O)c1ccc(CSc2nc3ccc(NC(=O)c4ccccc4C(=O)O)cc3s2)cc1	none (no result: NS1 inh)
Cc1ccc(-c2c(C(=O)N/N=C/c3ccoc3)nnn2-c2nonc2N)cc1	Pf growth 48h 9.3µM, Pf growth 96h 3.3µM
Nc1nnc(COc2ccccc2)s1	none
CC(C)c1ccc(NC(=O)C2C3C=CC4(CN(CCCN5CCOCC5)C(=O)C24)O3)cc1 (centres undefined)	none (no result: Pf growth 48h)
COC1(OC)C(/C=C/c2ccc(Cl)cc2)C(C#N)(C#N)C1(OC)OC (centres undefined)	CHX counter 19, Pf growth 48h inconclusive, Shiga toxin inh 41, Pf growth 96h inconclusive
O=C(CCn1nc(-c2ccccc2)ccc1=O)N1CCOCC1	Pf growth 96h 1.3µM
CCCS(=O)(=O)N1CCN(Cc2c[nH]c3ccccc23)CC1	none
Cc1ccc(O)c(-c2cc(C(=O)NCc3ccncc3)[nH]n2)c1	Pf growth 48h 2.94µM, Pf growth 96h 4.15µM
Cc1onc(-c2ccccc2)c1C(=O)N/N=C/C(Br)=C/c1ccccc1	none
Cc1sc2nc(CN3CCCCC3)nc(N3CCN(C(=O)c4ccco4)CC3)c2c1C	Pf growth 48h 7.4µM, Pf growth 96h inconclusive (no result: NS1 inh)
COC(=O)[C@]1(C)N[C@H](c2ccc(-c3ccc(Cl)c(Cl)c3)c(OC)c2)[C@@H]2C(=O)N(C)C(=O)[C@@H]21	Pf growth 48h 5.2µM, Pf growth 96h 3.3µM (no result: CHX counter, NS1 inh, Shiga toxin inh)
O=P(OC1CCCCC1)(OC1CCCCC1)C(O)c1ccc(Cl)cc1Cl (centres undefined)	NS1 inh inconclusive, Pf growth 48h 1.85µM (no result: Pf growth 96h)
CCOC(=O)/C(C#N)=C1\Nc2ccccc2N=C1N(CC(C)C)CC(C)C	Pf growth 48h 2.3µM
CCOc1ccc(S(=O)(=O)NC(Cc2cnc[nH]2)C(=O)O)cc1 (centres undefined)	none (no result: NS1 inh)
